Source: PubChem BioAssay (NCATS)
Inconclusive results are not listed. Entries that show only a call come without a potency. Active and inactive are the calls of the source. Unless noted, calls come from the whole dose curve; as a rule, active = well fitted curve in the direction sought with a large enough effect; inconclusive = small, poorly fitted or top-dose-only effect, or another doubt; inactive = no such curve, though single readings can be large; an effect the other way counts as inactive or inconclusive.

Experiments:
[1] = biological target: Ferritin light chain (Equus caballus) (UniProt P02791); assay: qHTS Validation Assay for Identification of Novel General Anesthetics (AID 2323); note: series mostly up to about 77 µM
Summary of the method: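 10 uM horse-spleen apoferritin + 1-AMA (50% saturated, PBS); cpd pin-transferred, 10 min RT. Ex 380/Em 535 nm endpoint. Activity normalized between free 1-AMA and 1-AMA/apoferritin; 4-parameter Hill fit of concentration-response.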

[2] = biological target: ATP-dependent DNA helicase Q1 (Homo sapiens) (UniProt P46063); assay: qHTS Validation Assay for Inhibitors of RecQ-Like Dna Helicase 1 (RECQ1) (AID 2353)
Summary of the method: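 RECQ1T1 50 nM; forked duplex (20 bp + 30-nt ss tails) 200 nM, ATP 2 mM final; pH 8.0, 2 mM MgCl2, 2.5 ug/ml poly(dI-dC); 15 min compound preincubation; discontinuous kinetic read over 2 h at RT.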

[3] = biological target: RecQ-like DNA helicase BLM (Homo sapiens) (UniProt P54132); assay: qHTS Validation Assay for Inhibitors of Bloom's syndrome helicase (BLM) (AID 2364)
Summary of the method: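 BLM 50 nM in 25 mM Tris-HCl pH 8.0, 5 mM NaCl, 2 mM MgCl2, 1 mM DTT, 0.01% Tween-20, 2.5 ug/ml poly(dI-dC); 15 min cpd preinc, RT. Start: 200 nM forked DNA + 2 mM ATP (final). TAMRA read, 2 reads 2 h apart.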

[4] = Cytometric Cell-Based qHTS for Inhibitors of the mTORC1 Signaling Pathway in MEF (Tsc2-/-, p53-/-) Cells (AID 2660);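 note: Tsc2 and p53 null MEFs carrying empty vector with compound for 24 h; percent of cells above a phospho-rpS6 to PI ratio cutoff in each well; series mostly up to about 38 µM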
Summary of the method: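 Cells are plated, treated with compound for 24 hrs at 37 degree Celsius, then fixed, blocked and immunostained for phospho-rpS6 Ser235/236. Propidium iodide counterstain follows. Per-well % positive cells is derived from the PI-normalized phospho-S6 signal.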

[5] = High Content Imaging Cell-Based qHTS for Inhibitors of the mTORC1 Signaling Pathway in MEF (Tsc2-/-, p53-/-) Cells (AID 2666);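 note: percent of cells scored positive for phospho-rpS6 Ser235/236 immunostaining by imaging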
Summary of the method: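 Inhibition of rpS6 phosphorylation is measured by immunofluorescence imaging in empty-vector Tsc2-/-, p53-/- mouse embryonic fibroblasts after 24 hrs compound exposure at 37 degree Celsius. Results are reported as % positive cells per well.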

[6] = Cytometry Cell-Based qHTS for Inhibitors of the mTORC1 Signaling Pathway in MEF cells (AID 2668);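 note: Tsc2-/- p53-/- mouse embryonic fibroblasts stably re-expressing wild-type Tsc2; percent cells positive for phospho-rpS6 Ser235/236 relative to propidium iodide stain; series mostly up to about 38 µM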
Summary of the method: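 Read-out: phospho-rpS6 Ser235/236 immunofluorescence normalized to propidium iodide intensity, scored as % active cells against a rapamycin (7.5 nM) threshold. Cells: Tsc2-/-, p53-/- MEFs stably expressing WT Tsc2, compound-treated 24 hrs at 37 degree Celsius.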

[7] = Validation screen for small molecules that induce DNA re-replication in MCF 10A normal breast cells (AID 463097); note: nearly all actives have a fitted effect of over 60% in size
Summary of the method: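 250 MCF 10A cells/well; compound pin-transferred; 48 hr, 37 C, 5% CO2; Hoechst 40 min; imaged 405/500-530 nm. Hits = more high-intensity nuclei.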

[8] = biological target: Ubiquitin carboxyl-terminal hydrolase 2 (Homo sapiens) (UniProt O75604); assay: qHTS Validation Assay for Inhibitors of Ubiquitin-specific Protease USP2a Using CHOP2 as the Reporter (AID 463106)
Summary of the method: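 Inhibition is expressed relative to NEM as the full-inhibition control, with concentration-response curves classed by fit quality, magnitude and activity. Enzyme (USP2 core, 10nM) meets 25nM Ub-CHOP2 after compound preincubation; readings are taken at 60min.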

[9] = biological target: DNA polymerase III PolC-type (Bacillus subtilis (strain 168)) (UniProt P13267); assay: qHTS Validation Assay for the Inhibitors of DNA Replication in Gram-Positive Bacteria (AID 485295);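 note: reconstituted holoenzyme with PolC plus beta clamp SSB and primase; PicoGreen fluorescence of double-stranded DNA made on primed circular M13 template; series mostly up to about 57 µM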
Summary of the method: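 PicoGreen fluorescence (ex 480–485/em 535–540 nm) reports dsDNA synthesized on ssM13Gori template with dNTPs/NTPs. Enzyme: holoenzyme rebuilt from purified PolC, beta subunit, SSB and primase. Compound preincubated before substrate addition; RT throughout.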

[10] = biological target: Tumor susceptibility gene 101 protein (Homo sapiens) (UniProt Q99816); assay: qHTS Validation Assay for Iinhibitors of HIV-1 Budding by Blocking the Interaction of PTAP/TSG101 (AID 485342; calls by dose curve)
Summary of the method: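 FP read-out: FITC-PTAP peptide, 50 nM final, binding Tsg101 binding domain, 10 uM final; 20 min r.t.; 10 mM HEPES pH 7.5, 0.15 M NaCl, 0.01% Tween 20, 3 mM EDTA, 0.1 mM TCEP.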

[11] = biological target: Beta-2 adrenergic receptor (Homo sapiens) (UniProt P07550); assay: qHTS validation assay of beta-arrestin-biased ligands of beta2-adrenergic receptor (AID 485366)
Summary of the method: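 Compound series up to 46 microM applied to beta2-AR/beta-arrestin Tango cells, 18 hr, 37 degrees C, 5% CO2. Read-out: tTA-driven luciferase luminescence, converted to %Activity; concentration-response curves assigned curve classes.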

[12] = Quantitative high throughput screen for delayed death inhibitors of the malarial parasite plastid, 96 hour incubation (AID 488745); note: series mostly up to about 29 µM; nearly all actives have a fitted effect of over 70% in size
Summary of the method: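 Two-generation (96 h) exposure of luciferase-reporter P. falciparum in erythrocytes, 2% hematocrit, 0.1% parasitemia final, 37 C, 5% CO2, RPMI 1640 with 0.5% Albumax. Growth inhibition scored by reduced luminescence.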

[13] = Quantitative high throughput screen for delayed death inhibitors of the malarial parasite plastid, 48 hour incubation (AID 488752); note: nearly all actives have a fitted effect of over 65% in size
Summary of the method: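 Cultures: infected erythrocytes at final 2% hematocrit and 0.1% parasitemia in Albumax-supplemented RPMI. Parasites express integrated firefly luciferase. Incubation with compound lasts 48 h before luminescent detection of remaining reporter activity.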

[14] = High Content Imaging Cell-Based qHTS for Inhibitors of the mTORC1 Signaling Pathway in MEF Cells (AID 2667);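 note: Tsc2-/- p53-/- MEFs stably re-expressing wild-type Tsc2 exposed 24 h; series mostly up to about 38 µM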
Summary of the method: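 Fixed-cell imaging of phospho-S6 (Ser235/236, Alexa-488) after 24 hrs of compound treatment at 37 degree Celsius. Signal was normalized to Hoechst, and thresholds from the highest and lowest wells split cells into % active versus % non-active.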

[15] = Validation screen for inhibitors of Lassa infection (AID 463096; calls by dose curve)
[16] = qHTS Validation Assay to Find Inhibitors of Chronic Active B-Cell Receptor Signaling (AID 485345; active = well fitted curve in the direction sought with a large enough effect in the main read-out, with a control signal flat, not every such curve was filed as active)
Summary of the method: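 TMD8 ABC-DLBCL cells with dox-inducible green luciferase–IκBα fusion and red native luciferase; compounds 46 uM–3 nM, 4 h at 37C with doxycycline in 0.5% FBS IMDM. Green/red ratio normalized to basal and 10 uM MG-132.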

[17] = biological target: ATP-dependent 6-phosphofructokinase (Trypanosoma brucei brucei) (UniProt O15648); assay: qHTS Validation Assay to Find Inhibitors of T. brucei phosphofructokinase (AID 485368); note: potency is the fitted concentration of half-maximal effect
Summary of the method: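 qHTS format, up to 57 uM. PFK 1.25 nM; F6P 0.5 mM; ATP 0.1 mM; 5 mM MgCl2, 0.01% Tween20, 0.1% BSA; 0.1 M TEA pH 8.0; 45 min RT; ADP-Glo readout; no-enzyme control = full inhibition.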

[18] = qHTS Assay for Identification of Small Molecule Inducers of Hypoxia Response (AID 2120; active = well fitted curve in the direction sought with a large enough effect in the signal ratio, with a control signal flat, not every such curve was filed as active; the % refers to the signal ratio)
Summary of the method: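 HRE-bla ME-180, 2500 cells/well, 0.5% dialyzed FBS medium; cpd titration, 17 h 37 degrees C; CCF4 2.5 h RT; Ex 405, Em 460/530 ratio -> %Activity, AC50.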

Chain of RecQ-like DNA helicase BLM (Homo sapiens) (P54132 whole entry, looked up): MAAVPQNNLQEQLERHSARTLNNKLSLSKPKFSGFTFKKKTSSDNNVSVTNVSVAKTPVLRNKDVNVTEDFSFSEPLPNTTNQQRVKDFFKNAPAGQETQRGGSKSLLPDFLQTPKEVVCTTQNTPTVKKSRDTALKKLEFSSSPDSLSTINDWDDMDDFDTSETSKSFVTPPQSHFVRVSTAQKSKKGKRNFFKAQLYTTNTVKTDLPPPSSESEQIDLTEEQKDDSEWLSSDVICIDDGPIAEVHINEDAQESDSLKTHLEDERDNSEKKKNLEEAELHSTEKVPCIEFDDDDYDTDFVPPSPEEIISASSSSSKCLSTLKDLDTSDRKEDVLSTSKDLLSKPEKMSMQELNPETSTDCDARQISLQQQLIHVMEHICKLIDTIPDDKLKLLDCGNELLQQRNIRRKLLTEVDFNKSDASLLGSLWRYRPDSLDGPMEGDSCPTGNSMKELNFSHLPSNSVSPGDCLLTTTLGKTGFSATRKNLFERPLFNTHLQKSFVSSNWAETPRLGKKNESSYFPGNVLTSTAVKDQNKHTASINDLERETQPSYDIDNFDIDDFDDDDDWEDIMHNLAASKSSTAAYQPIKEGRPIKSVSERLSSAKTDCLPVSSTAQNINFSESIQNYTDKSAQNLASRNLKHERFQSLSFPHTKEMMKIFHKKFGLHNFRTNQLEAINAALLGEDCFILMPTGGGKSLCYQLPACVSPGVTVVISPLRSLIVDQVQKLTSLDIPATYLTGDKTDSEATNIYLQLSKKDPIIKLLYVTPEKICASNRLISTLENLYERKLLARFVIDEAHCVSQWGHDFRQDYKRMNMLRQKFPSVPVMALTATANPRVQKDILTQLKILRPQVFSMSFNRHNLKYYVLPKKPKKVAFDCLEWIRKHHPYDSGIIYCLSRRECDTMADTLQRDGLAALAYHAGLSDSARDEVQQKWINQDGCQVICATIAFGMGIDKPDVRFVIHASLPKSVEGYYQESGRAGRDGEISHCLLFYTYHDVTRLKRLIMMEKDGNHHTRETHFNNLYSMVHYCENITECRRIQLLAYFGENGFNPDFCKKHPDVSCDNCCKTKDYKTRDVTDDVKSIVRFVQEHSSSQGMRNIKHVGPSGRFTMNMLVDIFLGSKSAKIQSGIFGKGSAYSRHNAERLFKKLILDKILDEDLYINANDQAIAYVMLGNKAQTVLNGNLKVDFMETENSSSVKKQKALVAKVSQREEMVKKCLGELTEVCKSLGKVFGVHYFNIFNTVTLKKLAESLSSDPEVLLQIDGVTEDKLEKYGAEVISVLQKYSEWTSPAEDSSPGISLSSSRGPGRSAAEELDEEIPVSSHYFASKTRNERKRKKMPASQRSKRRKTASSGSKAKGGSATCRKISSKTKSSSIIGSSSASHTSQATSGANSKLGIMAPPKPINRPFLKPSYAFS
Chain of DNA polymerase III PolC-type (Bacillus subtilis (strain 168)) (P13267 whole entry, looked up): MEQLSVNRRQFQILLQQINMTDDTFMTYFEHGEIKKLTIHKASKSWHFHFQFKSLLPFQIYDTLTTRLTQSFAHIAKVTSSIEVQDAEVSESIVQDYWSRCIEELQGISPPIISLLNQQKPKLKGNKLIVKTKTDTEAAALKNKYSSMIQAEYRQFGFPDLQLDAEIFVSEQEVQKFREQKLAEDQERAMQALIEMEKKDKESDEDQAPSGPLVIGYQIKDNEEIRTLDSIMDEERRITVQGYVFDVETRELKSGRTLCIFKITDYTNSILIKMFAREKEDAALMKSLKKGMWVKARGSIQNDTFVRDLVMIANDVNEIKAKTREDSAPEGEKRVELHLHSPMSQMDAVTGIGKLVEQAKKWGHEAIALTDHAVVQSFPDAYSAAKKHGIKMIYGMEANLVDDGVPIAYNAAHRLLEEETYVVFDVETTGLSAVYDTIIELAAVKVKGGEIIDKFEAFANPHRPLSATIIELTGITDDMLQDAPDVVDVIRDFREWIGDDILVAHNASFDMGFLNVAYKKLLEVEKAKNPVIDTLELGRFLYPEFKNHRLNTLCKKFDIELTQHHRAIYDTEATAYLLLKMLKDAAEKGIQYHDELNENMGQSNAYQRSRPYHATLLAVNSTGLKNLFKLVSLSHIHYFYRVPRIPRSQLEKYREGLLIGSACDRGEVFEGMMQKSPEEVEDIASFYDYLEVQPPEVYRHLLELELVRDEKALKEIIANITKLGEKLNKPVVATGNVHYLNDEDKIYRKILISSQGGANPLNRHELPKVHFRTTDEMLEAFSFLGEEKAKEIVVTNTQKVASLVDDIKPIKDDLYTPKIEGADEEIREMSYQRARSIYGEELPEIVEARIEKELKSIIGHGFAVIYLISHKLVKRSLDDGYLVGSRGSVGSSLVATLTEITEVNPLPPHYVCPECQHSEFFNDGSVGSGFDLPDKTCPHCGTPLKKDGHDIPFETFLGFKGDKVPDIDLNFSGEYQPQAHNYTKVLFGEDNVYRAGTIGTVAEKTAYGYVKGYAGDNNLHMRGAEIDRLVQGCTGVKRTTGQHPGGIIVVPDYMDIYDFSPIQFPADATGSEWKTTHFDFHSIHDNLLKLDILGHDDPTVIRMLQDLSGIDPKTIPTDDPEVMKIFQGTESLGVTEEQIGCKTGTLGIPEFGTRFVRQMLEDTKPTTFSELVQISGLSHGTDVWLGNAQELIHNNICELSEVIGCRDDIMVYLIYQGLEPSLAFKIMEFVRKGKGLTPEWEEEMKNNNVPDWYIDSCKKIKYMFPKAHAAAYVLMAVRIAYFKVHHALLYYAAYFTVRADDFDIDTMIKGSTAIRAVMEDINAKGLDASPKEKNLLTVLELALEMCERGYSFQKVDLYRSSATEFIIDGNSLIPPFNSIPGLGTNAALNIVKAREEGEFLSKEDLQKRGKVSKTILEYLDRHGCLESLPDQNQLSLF
Chain of Ubiquitin carboxyl-terminal hydrolase 2 (Homo sapiens) (O75604 whole entry, looked up): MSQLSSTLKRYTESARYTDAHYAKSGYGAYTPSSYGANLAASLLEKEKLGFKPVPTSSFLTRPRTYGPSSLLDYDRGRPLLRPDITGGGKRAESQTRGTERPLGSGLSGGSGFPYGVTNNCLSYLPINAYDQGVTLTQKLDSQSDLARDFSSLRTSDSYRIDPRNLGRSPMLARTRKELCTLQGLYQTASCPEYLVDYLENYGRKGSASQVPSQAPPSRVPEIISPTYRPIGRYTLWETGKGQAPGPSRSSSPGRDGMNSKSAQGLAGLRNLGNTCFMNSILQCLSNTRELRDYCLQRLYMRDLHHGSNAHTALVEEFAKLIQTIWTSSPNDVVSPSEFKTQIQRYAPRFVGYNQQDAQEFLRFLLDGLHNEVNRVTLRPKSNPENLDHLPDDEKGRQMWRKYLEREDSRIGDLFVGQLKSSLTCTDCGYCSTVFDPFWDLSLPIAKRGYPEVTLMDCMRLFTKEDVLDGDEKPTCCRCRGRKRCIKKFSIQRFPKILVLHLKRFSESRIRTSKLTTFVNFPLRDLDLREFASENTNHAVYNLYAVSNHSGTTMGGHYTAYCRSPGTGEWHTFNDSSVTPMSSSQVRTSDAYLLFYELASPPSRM
Chain of ATP-dependent 6-phosphofructokinase (Trypanosoma brucei brucei) (O15648 whole entry, looked up): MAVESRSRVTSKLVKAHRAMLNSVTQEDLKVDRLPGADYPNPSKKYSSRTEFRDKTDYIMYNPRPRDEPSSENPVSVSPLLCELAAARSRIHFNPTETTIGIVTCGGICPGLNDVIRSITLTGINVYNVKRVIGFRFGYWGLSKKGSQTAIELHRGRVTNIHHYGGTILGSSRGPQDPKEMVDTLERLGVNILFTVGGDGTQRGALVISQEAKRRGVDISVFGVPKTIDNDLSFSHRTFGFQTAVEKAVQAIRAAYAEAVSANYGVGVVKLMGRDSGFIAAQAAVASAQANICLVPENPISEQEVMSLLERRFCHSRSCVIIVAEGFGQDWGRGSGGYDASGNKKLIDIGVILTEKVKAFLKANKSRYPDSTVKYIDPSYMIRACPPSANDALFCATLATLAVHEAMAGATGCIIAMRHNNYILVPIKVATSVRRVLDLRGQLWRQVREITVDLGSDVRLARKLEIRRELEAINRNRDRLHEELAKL
Chain of Ferritin light chain (Equus caballus) (P02791 2-175 limits assumed): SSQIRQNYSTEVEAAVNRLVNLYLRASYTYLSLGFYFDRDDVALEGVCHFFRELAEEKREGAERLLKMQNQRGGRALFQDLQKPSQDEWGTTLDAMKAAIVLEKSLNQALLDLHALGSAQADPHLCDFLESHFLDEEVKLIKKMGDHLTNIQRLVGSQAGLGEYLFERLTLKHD
Chain of Beta-2 adrenergic receptor (Homo sapiens) (P07550 whole entry, looked up): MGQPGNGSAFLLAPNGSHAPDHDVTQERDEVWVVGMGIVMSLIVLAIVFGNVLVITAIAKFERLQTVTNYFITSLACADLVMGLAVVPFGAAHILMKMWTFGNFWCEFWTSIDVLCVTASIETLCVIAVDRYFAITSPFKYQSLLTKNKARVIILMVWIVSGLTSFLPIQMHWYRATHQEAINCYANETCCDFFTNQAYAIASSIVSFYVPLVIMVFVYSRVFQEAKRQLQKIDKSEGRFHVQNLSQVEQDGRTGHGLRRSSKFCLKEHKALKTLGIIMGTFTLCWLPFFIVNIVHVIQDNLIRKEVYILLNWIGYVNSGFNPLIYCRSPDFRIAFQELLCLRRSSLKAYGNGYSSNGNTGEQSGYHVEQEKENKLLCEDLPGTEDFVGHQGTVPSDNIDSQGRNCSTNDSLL
Chain of Tumor susceptibility gene 101 protein (Homo sapiens) (Q99816 whole entry, looked up, the tested form may be a part): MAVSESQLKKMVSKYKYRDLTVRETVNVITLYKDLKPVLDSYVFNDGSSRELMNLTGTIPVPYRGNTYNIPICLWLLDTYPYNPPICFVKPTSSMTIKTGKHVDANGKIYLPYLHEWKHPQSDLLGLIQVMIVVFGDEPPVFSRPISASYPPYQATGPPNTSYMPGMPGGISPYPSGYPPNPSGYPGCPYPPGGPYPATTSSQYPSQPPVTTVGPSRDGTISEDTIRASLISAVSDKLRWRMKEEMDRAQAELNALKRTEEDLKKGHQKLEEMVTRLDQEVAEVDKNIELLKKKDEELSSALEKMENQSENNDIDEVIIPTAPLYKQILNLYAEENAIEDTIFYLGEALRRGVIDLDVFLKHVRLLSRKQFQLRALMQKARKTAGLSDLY

Row | SMILES | outcome [1] | Potency [2] | Potency [3] | Potency [4] | Potency [5] | Potency [6] | Potency [7] | Potency [8] | Potency [9] | outcome [10] | outcome [11] | Potency [12] | Potency [13] | Potency [14] | Potency [15] | Potency [16] | Potency [17] | outcome [18]
1 | C[C@H](N)CN1CCc2ccc(Br)cc21 | inactive | inactive | inactive | inactive | inactive | inactive | inactive | inactive | inactive | inactive | inactive | inactive | inactive |  |  |  |  | 
2 | Clc1ccc(N2CC3CCC(C2)N3)nn1 | inactive | inactive | inactive | inactive | inactive | inactive | inactive | inactive | inactive | inactive | inactive | inactive | inactive | inactive | inactive | inactive | inactive | 
3 | O=CC=O |  |  |  |  |  |  |  |  |  |  |  |  |  |  |  |  |  | inactive
4 | Oc1cc(Cl)c(Cl)cc1Cl |  |  |  |  |  |  |  |  |  |  |  |  |  |  |  |  |  | inactive
5 | CCOC(=O)c1ccccc1C(=O)OCC |  |  |  |  |  |  |  |  |  |  |  |  |  |  |  |  |  | inactive
6 | ClC=C(Cl)Cl |  |  |  |  |  |  |  |  |  |  |  |  |  |  |  |  |  | inactive
7 | C#CCN[C@H](C)Cc1ccccc1 | inactive | inactive | inactive | inactive | inactive | inactive | inactive | inactive | inactive | inactive | inactive | inactive | inactive |  | inactive | inactive | inactive | 
8 | ClCC1CO1 (stereo not drawn) |  |  |  |  |  |  |  |  |  |  |  |  |  |  |  |  |  | inactive
9 | c1ccc2cc(CC3=NCCN3)ccc2c1 | inactive | inactive |  | inactive | inactive | inactive | inactive |  | inactive |  |  |  | inactive | inactive | inactive | inactive | inactive | 
10 | C[N+](C)(C)CC#CCOC(=O)Nc1cccc(Cl)c1 | inactive | inactive |  | inactive | inactive | inactive | inactive |  | inactive |  |  |  |  | inactive | inactive | inactive | inactive | 
11 | CN1CCC(c2c[nH]c3ccc(O)cc23)CC1 | inactive | inactive |  | inactive | inactive | inactive | inactive |  | inactive | inactive |  |  | inactive | inactive | inactive | inactive | inactive | 
12 | C[N+](C)(C)CCOC(=O)CBr | inactive | inactive |  | inactive | inactive | inactive | inactive |  | inactive | inactive | inactive | inactive | inactive | inactive | inactive | inactive | inactive | 
13 | CC12NC(Cc3ccccc31)c1ccccc12 (stereo not drawn) | inactive | inactive |  | inactive | inactive | inactive | inactive |  | inactive |  | inactive | inactive | inactive | inactive | inactive | inactive |  | 
14 | C[N+]1(C)CCOC(O)(c2ccc(-c3ccc(C4(O)C[N+](C)(C)CCO4)cc3)cc2)C1 (stereo not drawn) | inactive | inactive |  | inactive | inactive | inactive | inactive |  | inactive | inactive |  | inactive |  | inactive | inactive | inactive |  | 
15 | COc1ccc2[nH]cc(CCN)c2c1 | inactive | inactive |  | inactive | inactive | inactive | inactive | inactive | inactive | inactive | inactive | inactive | inactive | inactive | inactive | inactive |  | 
16 | NC(=O)c1ccc(OCC(O)CN2CC=C(c3ccc(F)cc3)CC2)cc1 (stereo not drawn) | inactive | inactive |  | inactive | inactive | inactive | inactive |  | inactive | inactive | inactive | inactive | inactive | inactive | inactive | inactive | inactive | 
17 | C[N+](C)(C)CC#CCN1CCCC1=O | inactive | inactive |  | inactive | inactive | inactive | inactive |  | inactive |  | inactive | inactive | inactive | inactive | inactive | inactive | inactive | 
18 | CCCN(CCC)CCc1c[nH]c2ccc(C(N)=O)cc12 | inactive | inactive |  | inactive | inactive | inactive | inactive |  | inactive | inactive | inactive | inactive | inactive | inactive |  | inactive | inactive | 
19 | NCC(O)c1cc(O)c(O)cc1F (stereo not drawn) | inactive | inactive |  | inactive | inactive | inactive | inactive | inactive | inactive |  |  | inactive | inactive | inactive | inactive | inactive | 4.78 µM (active) | 
20 | NNC(=O)c1ccc(O)cc1 | inactive | inactive |  | inactive | inactive | inactive | inactive | inactive | inactive |  |  | inactive | inactive | inactive | inactive |  |  | 
21 | CP(=O)(O)C1=CCNCC1 | inactive | inactive |  | inactive | inactive | inactive | inactive |  | inactive | inactive | inactive | inactive | inactive | inactive | inactive | inactive |  | 
22 | C/C(O)=C(\C#N)C(=O)Nc1cc(Br)ccc1Br | inactive | inactive |  | inactive | inactive | inactive | inactive | inactive | inactive | inactive | inactive | inactive | inactive | inactive | inactive |  |  | 
23 | C[C@H](Cc1ccc2c(c1)OC(C(=O)O)(C(=O)O)O2)NC[C@H](O)c1cccc(Cl)c1 | inactive | inactive |  | inactive | inactive | inactive | inactive | inactive | inactive | inactive |  | inactive | inactive | inactive | inactive | inactive |  | 
